According to PubChem BioAssay (NCATS):
Records with an inconclusive call do not appear. Calls of active or inactive are those of the source. Unless noted, calls come from the whole dose curve.

How the values were obtained:
[1] = Cell Viability - BJ (AID 421); details: BJ fibroblast viability, qHTS;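 note: potency is the fitted concentration of half-maximal effect; cells exposed to compound for 40 hours at 37 °C before readout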
Outline: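 Cytotoxicity as drop in intracellular ATP (CellTiter-Glo, 20 min RT) after 40 hr compound exposure of BJ fibroblasts at 37 °C. Titrations scaled between DMSO and 100 uM tamoxifen, Hill-fitted for AC50.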

[2] = Cell Viability - Jurkat (AID 426;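 active = dose-dependent loss of cell ATP signal giving a full or clear fitted curve, ranked by lower potency value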;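 note: potency is the fitted concentration of half-maximal effect; cells exposed to compound for 40 hours at 37 °C before ATP read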); details: qHTS
Outline: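 Luminescent ATP read-out (CellTiter-Glo, 20 min at room temperature) after 40 hr compound exposure at 37 °C of Jurkat E6-1 cells, 5000/well. Decreased ATP taken as cytotoxicity; AC50 from standard Hill equation.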

[3] = Cell Viability - Hek293 (AID 427;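 active = compounds whose dose-response curve shows a full or clear partial loss of cell viability, called from curve shape rather than a numeric limit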;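 note: potency is the fitted concentration of half-maximal effect; cells exposed to compound for 40 hours at 37 °C before reading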); details: qHTS
Outline: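 Luminescent ATP content (CellTiter-Glo, 20 min at room temperature) was measured after a 40 hr, 37 °C compound exposure of HEK293 cells. AC50 values came from Hill-equation fits of qHTS concentration-response data normalized to DMSO and 100 uM tamoxifen.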

[4] = Cell Viability - HepG2 (AID 433); details: qHTS;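 note: potency is the fitted concentration of half-maximal effect; cells exposed to compound for 40 hours; potency for ATP loss meaning cytotoxicity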
Outline: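 HepG2 cells, 1500 per well, treated 40 hr at 37 °C in complete medium; viability from intracellular ATP by CellTiter-Glo luminescence. Normalized to DMSO and 100 uM tamoxifen; AC50 from Hill fit of qHTS concentration-response.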

[5] = Cell Viability - MRC5 (AID 434); details: MRC5 lung fibroblast viability, qHTS;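 note: potency is the fitted concentration of half-maximal effect; cells exposed to compound for 40 hours at 37 °C; potency reflects cytotoxicity seen as loss of intracellular ATP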
Outline: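 AC50 values come from Hill-equation fits of intracellular ATP loss, measured by CellTiter-Glo luminescence. Normal lung fibroblasts (MRC5) had 40 hr compound treatment at 37 C, normalized between DMSO and 100 uM tamoxifen.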

[6] = Cell Viability - SK-N-SH (AID 435); details: SK-N-SH neuroblastoma cell viability qHTS;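 note: potency is the fitted concentration of half-maximal effect; compound exposure lasted 40 h at 37 °C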
Outline: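 SK-N-SH neuroblastoma cells (1500/well) treated 40 h at 37 °C in complete medium; viability read as cellular ATP by CellTiter-Glo luminescence. Normalized to DMSO and 100 uM tamoxifen; AC50 from Hill fits of qHTS concentration-response.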

[7] = molecular target: Mitogen-activated protein kinase 10 (Mus musculus) (UniProt Q61831); experiment: JNK3 AlphaScreen Assay (AID 530; active = well fitted curve in either direction with a large enough effect, not every such curve was filed as active;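 note: kinase came from lysate of stimulated human HepG2 cells; signal reports phosphorylation of biotinylated GST-cJun 1-79 at Ser73 with 10 µM ATP; % is set by controls: 0 for no effect and ±100 for the full control effect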); details: JNK3 lysate, c-Jun phosphorylation; series mostly up to 57.1 µM
Outline: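 Kinase buffer: 20 mM Tris-HCl pH 7.6, 10 mM MgCl2, 1 mM DTT, 0.1 mM Na3VO4, 0.01% Tween-20; ATP 10 uM. Substrate biotin-GST-cJun(1-79), enzyme from activated HepG2 lysates. Detection by Ser73 phospho-antibody AlphaScreen.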

[8] = Cell Viability - N2a (AID 540; active = well fitted curve in the direction sought with a large enough effect; an effect the other way counts as inactive or inconclusive;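 note: cells exposed to compound for 40 h at 37 °C; plate controls were DMSO alone for no effect and tamoxifen control for full effect; nearly all actives have a fitted effect of over 45% in size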); details: N2a mouse neuroblastoma cell viability; activity change, negative = cytotoxicity: at 92.2 µM (top of the series)
Outline: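 N2a mouse neuroblastoma, 1500 cells/well, 5 hr settle; compound 40 hr, 37 °C; CellTiter-Glo 20 min RT; luminescence; Hill-fit AC50.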

[9] = Cell Viability - NIH 3T3 (AID 541; active = well fitted curve in the direction sought with a large enough effect; an effect the other way counts as inactive or inconclusive;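 note: cells exposed to compound for 40 hours; plate controls were DMSO alone for no effect and tamoxifen positive control for full effect; nearly all actives have a fitted effect of over 25% in size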); details: NIH 3T3 cell viability, qHTS; activity change, negative = cytotoxicity: at 92.2 µM (top of the series)
Outline: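 qHTS format; 40 hr compound exposure, 37 °C; CellTiter-Glo luminescence (cellular ATP) read-out after 20 min at RT. Decrease in ATP = cytotoxicity; AC50 from standard Hill fit.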

[10] = Cell Viability - HUV-EC-C (AID 542; active = well fitted curve in the direction sought with a large enough effect; an effect the other way counts as inactive or inconclusive;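 note: cells exposed to compound for 40 hours; % is set by controls: 0 for no effect and ±100 for the full control effect; nearly all actives have a fitted effect of over 35% in size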); details: HUV-EC-C endothelial cell viability, qHTS; series mostly up to 92.2 µM
Outline: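 Luminescent ATP read-out (CellTiter-Glo, 20 min room temperature) after 40 hr compound treatment of HUV-EC-C cells at 37 °C. Concentration-response data fitted with the standard Hill equation to give AC50; tamoxifen and doxorubicin served as positive controls.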

CC=O
inactive: Potency [1] > 92 µM | Potency [2] > 92 µM | Potency [3] > 92 µM | Potency [4] > 92 µM | Potency [5] > 92 µM | Potency [6] > 92 µM | outcome [7] | activity change, negative = cytotoxicity [8] 1.14% | Potency [9] | Potency [10]

C=Cc1ccc(C=C)cc1
inactive: Potency [1] > 92 µM | Potency [2] > 92 µM | Potency [3] > 92 µM | Potency [4] > 92 µM | Potency [5] > 92 µM | Potency [6] > 92 µM | outcome [7] | activity change, negative = cytotoxicity [8] -7.69% | Potency [9] | Potency [10]

Cc1cccc2sc(N)nc12
inactive: Potency [1] > 92 µM | Potency [2] > 92 µM | Potency [3] > 92 µM | Potency [4] > 92 µM | Potency [5] > 92 µM | Potency [6] > 92 µM | outcome [7] | activity change, negative = cytotoxicity [8] -1.12% | Potency [9] | Potency [10]

[O-]/[N+](=N\O)c1ccccc1
inactive: Potency [1] > 92 µM | Potency [2] > 92 µM | Potency [3] > 92 µM | Potency [4] > 92 µM | Potency [5] > 92 µM | Potency [6] > 92 µM | outcome [7] | activity change, negative = cytotoxicity [8] 0.0649% | Potency [9] | Potency [10]

CCCCCCCCC
inactive: Potency [1] > 92 µM | Potency [2] > 92 µM | Potency [3] > 92 µM | Potency [4] > 92 µM | Potency [5] > 92 µM | Potency [6] > 92 µM | outcome [7] | activity change, negative = cytotoxicity [8] -3.11% | Potency [9] | Potency [10]

COc1cccc2sc(N)nc12
inactive: Potency [1] > 92 µM | Potency [2] > 92 µM | Potency [3] > 92 µM | Potency [4] > 92 µM | Potency [5] > 92 µM | Potency [6] > 92 µM | outcome [7] | activity change, negative = cytotoxicity [8] -10.1% | Potency [9] | Potency [10]

CCCCN(CCO)CCCC
inactive: Potency [1] > 92 µM | Potency [2] > 92 µM | Potency [3] > 92 µM | Potency [4] > 92 µM | Potency [5] > 92 µM | Potency [6] > 92 µM | outcome [7] | activity change, negative = cytotoxicity [8] -15.2% | Potency [9] | Potency [10]

CCCCC(C=O)CC (stereo not given)
inactive: Potency [1] > 92 µM | Potency [2] > 92 µM | Potency [3] > 92 µM | Potency [4] > 92 µM | Potency [5] > 92 µM | Potency [6] > 92 µM | outcome [7] | activity change, negative = cytotoxicity [8] 2.46% | Potency [9] | Potency [10]

Nc1cc(Cl)c(N)c(Cl)c1
inactive: Potency [1] > 92 µM | Potency [2] > 92 µM | Potency [3] > 92 µM | Potency [4] > 92 µM | Potency [5] > 92 µM | Potency [6] > 92 µM | outcome [7] | activity change, negative = cytotoxicity [8] -5.31% | Potency [9] | Potency [10]

CCC(O)C(C)(C)C (stereo not given)
inactive: Potency [1] > 92 µM | Potency [2] > 92 µM | Potency [3] > 92 µM | Potency [4] > 92 µM | Potency [5] > 92 µM | Potency [6] > 92 µM | outcome [7] | activity change, negative = cytotoxicity [8] 5.57% | Potency [9] | Potency [10]

OC(CCl)CCl
inactive: Potency [1] > 92 µM | Potency [2] > 92 µM | Potency [3] > 92 µM | Potency [4] > 92 µM | Potency [5] > 92 µM | Potency [6] > 92 µM | outcome [7] | activity change, negative = cytotoxicity [8] -4.88% | Potency [9] | Potency [10]

CC(=O)OCc1ccco1
inactive: Potency [1] > 92 µM | Potency [2] > 92 µM | Potency [3] > 92 µM | Potency [4] > 92 µM | Potency [5] > 92 µM | Potency [6] > 92 µM | outcome [7] | activity change, negative = cytotoxicity [8] -7.42% | Potency [9] | Potency [10]

Cc1ccc(C)cc1
inactive: Potency [1] > 92 µM | Potency [2] > 92 µM | Potency [3] > 92 µM | Potency [4] > 92 µM | Potency [5] > 92 µM | Potency [6] > 92 µM | outcome [7] | activity change, negative = cytotoxicity [8] -13.5% | Potency [9] | Potency [10]

O=P(O)(OCc1ccccc1)OCc1ccccc1
inactive: Potency [1] > 92 µM | Potency [2] > 92 µM | Potency [3] > 92 µM | Potency [4] > 92 µM | Potency [5] > 92 µM | Potency [6] > 92 µM | outcome [7] | activity change, negative = cytotoxicity [8] 4.67% | Potency [9] | Potency [10]

c1ccc2[nH]cnc2c1
inactive: Potency [1] > 92 µM | Potency [2] > 92 µM | Potency [3] > 92 µM | Potency [4] > 92 µM | Potency [5] > 92 µM | Potency [6] > 92 µM | outcome [7] | activity change, negative = cytotoxicity [8] -1.37% | Potency [9] | Potency [10]

CC(=O)c1ccccc1[N+](=O)[O-]
inactive: Potency [1] > 92 µM | Potency [2] > 92 µM | Potency [3] > 92 µM | Potency [4] > 92 µM | Potency [5] > 92 µM | Potency [6] > 92 µM | outcome [7] | activity change, negative = cytotoxicity [8] -16.5% | Potency [9] | Potency [10]
